Source: PubChem BioAssay (NCI)
This is part of a sample that, as a whole, favours compounds with a hit. Of some 83,000 tested, about 20% had one in any assay.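 Assay: single dose, 48 h. Readout: percent growth (0 = no net growth; negative = cell death). Active: <10.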 A number with no mark means an inactive call. Activity calls are given as the source filed them.

tested on: OVCAR-4 ovarian; test: NCI-60 one-dose screen, 48 h (100 = growth as untreated, 0 = no growth, -100 = all killed); details: 10 µM unless noted
Description: Growth inhibition of the OVCAR-4 human tumor cell line is measured as a screen for anti-cancer activity. Cells are grown in 96 well plates and exposed to the test compound for 48 hours. Compounds are tested at a single concentration, which is 10^-5 M for most compounds. The reported endpoint is percent growth (GI% or GIPRCNT), where numbers from 0 - 100% represent growth inhibition, and numbers from -100% - 0 represent cell death. For example, a value of 40 represents 60% growth inhibition. A value of 0 means no net growth occurred over the course of the experiment. A value of -40 indicates 40% of cells at the beginning of the experiment died by the end of the experiment. A value of -100 means all cells are dead at the end of the experiment.
NCI-60 Human Tumor Cell Lines Screen was performed using the standard one-dose NCI protocol, which is described in more detail at https://dtp.cancer.gov/discovery_development/nci-60/default.htm.
Compounds with GIPRCNT values below 10 were considered active. Activity score was based on GIPRCNT using the following formula: […]
Score is 0 for GIPRCNT values of 100 or above, 50 for GIPRCNT values of 0, and 100 for GIPRCNT values of -100.

Row | Structure (SMILES) | growth
1 | O=C1c2cccc3cccc(c23)C(=O)N1N1C(=O)c2cccc3c(NC4CCCCC4)ccc(c23)C1=O | 96.8%
2 | COc1ccc2c(c1)/C(=C/c1sc(=S)n(Cc3ccco3)c1O)C=N2 | 73.7%
3 | C=C1C(=O)O[C@H]2[C@H]1CC/C(COC(=O)C(C)c1ccc(CC(C)C)cc1)=C\CC[C@@]1(C)O[C@@H]21 (stereo not given in full) | 8.73% (active)
4 | CN(C)c1ccc(/C=N\Nc2cc(=O)[nH]c3ccc(Cl)cc23)cc1 | 121%
5 | C[C@]12CC[C@@H]3c4cc(OC(F)F)c(OS(N)(=O)=O)cc4CC[C@H]3[C@@H]1CC[C@@H]2OS(N)(=O)=O | 76.1%
6 | COc1c(C2CC(=O)Nc3c2c(C)nn3-c2nc3ccccc3[nH]2)cc2c(c1OC)OCO2 (stereo not given) | 83.2%
7 | O=c1[nH][n+](-c2ccc(Br)cc2)no1 | 57.9%
8 | COc1c(B(O)O)cc(F)cc1-c1nc2ccc3[nH]ncc3c2c2c1CCCC2 | 25.8%
9 | N#Cc1c(Nc2cccc(Cl)c2)sc(C(=O)c2cc3cc(Cl)ccc3o2)c1N | 92.5%
10 | CC(=O)N1N=C(c2ccc(Nc3nc(Nc4ccc(F)cc4)nc(Nc4ccc(Cl)cc4)n3)cc2)CC1c1ccc(Cl)cc1 (stereo not given) | 94.2%
11 | CCOC(=O)/C(C#N)=C\Nc1ccc2ncnc(Nc3ccc(Cl)cc3Cl)c2c1 | 95.1%
12 | Cc1nc(/N=C(\N)NC(=O)Nc2cccc(Cl)c2)sc1C | 99.3%
13 | Cc1oc2nc[nH]c(=O)c2c1C(=O)/C=C/c1ccc(Br)cc1 | 36%
14 | O=C(CS(=O)c1oc(-c2cccs2)nc1S(=O)(=O)c1ccc(Br)cc1)c1ccccc1 (stereo not given) | 75.2%
15 | COc1ccc(C(=O)n2nc(-c3ccccc3)nc2N)cc1OC | 90.9%
16 | O=C(O)C(c1ccccc1)N1C(=O)CSC1=S (stereo not given) | 109%
17 | Cc1cc(-c2cc(C)c(N)cc2C)c(C)cc1N | 117%
18 | CCN(CC)Cc1cc(Nc2c3ccc(Cl)cc3nc3ccc(OC)cc23)ccc1O | 58.6%
19 | COc1ccc(CNC(=O)[C@H](O)[C@@H](N)Cc2ccccc2)cc1 | 104%
20 | O=C(Nc1ccc(OS(=O)(=O)c2ccc(F)cc2)cc1)c1ccc(Cl)cc1 | 106%

Row | Structure (SMILES) | growth
21 | Oc1ccc(Cl)cc1Cc1cc(Cl)cc(Cl)c1O | 17.5%
22 | NCCOc1ncccc1/C=C1\c2ccccc2-c2ccc(C(F)F)cc21 | 83.9%
23 | CCN(CC)CCNC(=O)c1cn2ncnc(Oc3ccc(NC(=O)Nc4ccc(Cl)c(C(F)(F)F)c4)cc3)c2c1C | -8.97% (active)
24 | CCOC(=O)/C=C1\S/C(=N\Nc2ccc([N+](=O)[O-])cc2[N+](=O)[O-])N(Cc2ccccc2)C1=O | 69.2%
25 | COC1=C(C)C(=O)c2c(c(CCCl)c3n2CCC3O)C1=O (stereo not given) | 79.1%
26 | COC(=O)Nc1ccc(-c2nc(-c3cccc(OC)c3)c(-c3ccnc(Br)c3)[nH]2)cc1 | 51.5%
27 | COc1cccc(Cc2cc(-c3ccccc3)nn(CC(=O)c3ccccc3)c2=O)c1 | 69.5%
28 | CC(=O)OC[C@H]1OC(Sc2sc(C(=O)c3ccc(Cl)cc3)c(N)c2-c2nc3ccccc3s2)[C@H](OC(C)=O)[C@@H](OC(C)=O)[C@@H]1OC(C)=O (stereo not given in full) | 52.5%
29 | CCN(CC)S(=O)(=O)c1ccc(NC(=O)CSc2nnc(C)n2-c2ccccc2)cc1 | 102%
30 | COc1ccc2c(c1OC)C(=O)O[C@H]2[C@H]1c2c(cc3c(c2OC)OCO3)CCN1C | 105%
31 | N#CC1=C(N)Oc2c(sc3c(Br)cccc23)C1c1ccc([N+](=O)[O-])cc1 (stereo not given) | 39.8%
32 | Cc1ccc2c(-c3cc(-c4ccccc4)nc(N)c3C#N)cc(=O)oc2c1 | 114%
33 | COc1cc(C2CC(c3cccc(Br)c3)=NN2C(C)=O)cc(OC)c1OC (stereo not given) | 41.7%
34 | O=C(CCN1C(=O)/C(=C/c2ccc(O)cc2)SC1=S)Nc1ccc(Cl)cc1 | 91.1%
35 | COc1cc(/C=C/c2c(C(C)=O)c(C)nc3ccccc23)cc(OC)c1OC | 52.7%
36 | COc1ccc(C(=O)N=Nc2c(O)n(C)c3ccccc23)cc1 | 91.9%
37 | CN(C)CCCNc1nc2ccccc2c2c(=O)c3cc(F)ccc3sc12 | 36.6%
38 | N#Cc1c(-c2ccccc2)nc(SCC(=O)Nc2nc(-c3ccc(Cl)cc3)cs2)[nH]c1=O | 110%
39 | Cc1ccc2c(n1)C(=O)C(Cl)=C(Nc1ccccc1C(C)C)C2=O | 28.4%
40 | CCOC(=O)c1cn2ncnc(Oc3ccc(NC(=O)NCCN4CCOCC4)c(Cl)c3)c2c1C | 96.3%
